# Where “and” joins values, the source holds several entries; their conditions need not be identical. Equal entries are not always repeated. Inconclusive results are not listed. A call without a number means that no potency is given here. The source holds several records for some structures; these can differ, active in one and inactive in another. Calls of active or inactive are those of the source. Calls follow the shape of the dose curve; as a rule, active = well fitted curve in the direction sought with a large enough effect in the repeat runs; inconclusive = weak or mixed curves; inactive = no such curve, though single readings can be large; an effect the other way counts as inactive or inconclusive.
# Key:
# [1] = Human pregnane X receptor (PXR) small molecule agonists, qHTS cell viability counter screen (AID 1346977); also: nearly all actives have a fitted effect of over 50% in size; also: potency is read from the fitted curve at half-maximal effect
# Procedure, shortened: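 Same-well viability read: CellTiter-Fluor added after 23 hr compound exposure, fluorescence measured 1 hr later. Cells were PXR-Luc HepG2 seeded at 2,000/well in 5% charcoal-stripped FBS medium, rested 5 hr before dosing at 37 C.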
# [2] = Caspase-3/7 induction in HepG2 cells by small molecules, qHTS assay (AID 1346978); also: nearly all actives have a fitted effect of over 15% in size; also: potency is read from the fitted curve at half-maximal effect
# Procedure, shortened: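 Wild-type HepG2 cells (2,000/well) were settled 5 h at 37 C, 5% CO2, then exposed to compounds in DMSO for 17 h. Caspase-3/7 activity was read by luminescence 30 min after adding Caspase-Glo 3/7 reagent at room temperature.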
# [3] = Caspase-3/7 induction in CHO-K1 cells by small molecules, qHTS cell viability counter screen (AID 1346979); also: nearly all actives have a fitted effect of over 35% in size; also: potency is read from the fitted curve at half-maximal effect
# Procedure, shortened: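 Cytotoxicity counter screen: CellTiter-Fluor added to compound-treated wild-type CHO-K1 cells at 16 h (37C, 5% CO2), fluorescence measured 1 h later; same wells as caspase-3/7 measurement.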
# [4] = Caspase-3/7 induction in CHO-K1 cells by small molecules, qHTS assay (AID 1346980); also: nearly all actives have a fitted effect of over 15% in size; also: potency is read from the fitted curve at half-maximal effect
# Procedure, shortened: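 Wild-type cells were seeded at 1,500 per well and settled 5 hr at 37 C, 5% CO2, then exposed to DMSO-dissolved compounds for 17 hr. Caspase-Glo 3/7 reagent was added, and luminescence was read after 30min at room temperature.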
# [5] = Caspase-3/7 induction in HepG2 cells by small molecules, qHTS cell viability counter screen (AID 1346981); also: nearly all actives have a fitted effect of over 30% in size; also: potency is read from the fitted curve at half-maximal effect
# Procedure, shortened: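 Steps: seed 2,000 HepG2 cells per well; incubate 5 hr at 37 C; pin-add compounds in DMSO; incubate 16 hr; add CellTiter-Fluor; after 1 hr at 37 C and 5% CO2, read fluorescence.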
# [6] = target: Nuclear receptor subfamily 1 group I member 2 (Homo sapiens) (UniProt O75469); assay: Human pregnane X receptor (PXR) small molecule agonists, qHTS assay (AID 1346982); also: nearly all actives have a fitted effect of over 35% in size; also: potency is read from the fitted curve at half-maximal effect
# Procedure, shortened: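 Agonist mode qHTS: PXR-Luc HepG2 cells plated 5 hr before DMSO-dissolved compounds were pinned in, cultured 24 hr at 37 C, 5% CO2; ONE-Glo luminescence readout.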
# [7] = target: Cytochrome P450 2C9 (Homo sapiens) (UniProt P11712); assay: Cytochrome P450 Family 2 Subfamily C Member 9 (CYP2C9) small molecule antagonists: luciferase reporter qHTS assay (AID 1671198); also: nearly all actives have a fitted effect of over 50% in size; also: potency is read from the fitted curve at half-maximal effect
# Procedure, shortened: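 CYP2C9 activity was measured with a P450-Glo proluciferin substrate. Enzyme–substrate mix was held with compound for 10 min at room temperature, then NADPH regeneration solution was added for 1 h at 37C. Luciferin product was read as luminescence.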
# [8] = target: Voltage-gated inwardly rectifying potassium channel KCNH2 (Homo sapiens) (UniProt Q12809); assay: Human Ether-a-go-go-Related Gene (hERG) channel small molecule antagonists: fluorescence cell-based qHTS assay (AID 1671200); also: nearly all actives have a fitted effect of over 50% in size; also: potency is read from the fitted curve at half-maximal effect
# Procedure, shortened: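 Thallium flux as potassium surrogate: FluxOR II dye loaded 1 h at room temperature into hERG-expressing U2OS cells, then stimulus buffer added after 10 min. Kinetic 480 nm excitation/540 nm emission read, 2 min.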
# [9] = target: Cytochrome P450 3A4 (Homo sapiens) (UniProt P08684); assay: Cytochrome P450 Family 3 Subfamily A Member 4 (CYP3A4) small molecule antagonists: luciferase reporter qHTS assay (AID 1671201); also: nearly all actives have a fitted effect of over 50% in size; also: potency is read from the fitted curve at half-maximal effect
# Procedure, shortened: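 Recombinant human CYP3A4 converts a proluciferin substrate to luciferin over 1 h at room temperature after NADPH regeneration solution is added (compound preincubated 10 min); detection reagent stops reaction, luminescence read 20 min later as relative units.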
# [10] = target: Cytochrome P450 2D6 (Homo sapiens) (UniProt P10635); assay: Cytochrome P450 Family 2 Subfamily D Member 6 (CYP2D6) small molecule antagonists: luciferase reporter qHTS assay (AID 1671196); also: nearly all actives have a fitted effect of over 50% in size; also: potency is read from the fitted curve at half-maximal effect
# Procedure, shortened: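 P450-Glo format: CYP2D6 converts a proluciferin substrate to luciferin in an NADPH-driven reaction lasting 1 h at room temperature. Light output, proportional to CYP2D6 activity, reflects interference by test chemicals.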
# [11] = target: Cytochrome P450 2C19 (Homo sapiens) (UniProt P33261); assay: Cytochrome P450 Family 2 Subfamily C Member 19 (CYP2C19) small molecule antagonists: luciferase reporter qHTS assay (AID 1671197); also: nearly all actives have a fitted effect of over 65% in size; also: potency is read from the fitted curve at half-maximal effect
# Procedure, shortened: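 Inhibition of CYP2C19 was scored from loss of luminescence in a P450-Glo proluciferin substrate assay, NADPH-started and run 1 h at 37C, with ketoconazole as positive control.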
# [12] = target: Cytochrome P450 1A2 (Homo sapiens) (UniProt P05177); assay: Cytochrome P450 Family 1 Subfamily A Member 2 (CYP1A2) small molecule antagonists: luciferase reporter qHTS assay (AID 1671199); also: nearly all actives have a fitted effect of over 50% in size; also: potency is read from the fitted curve at half-maximal effect
# Procedure, shortened: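 Inhibition of CYP1A2 conversion of proluciferin to luciferin, detected by luminescence. Reaction run 1 h at room temperature with NADPH regeneration after brief compound preincubation.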
# [13] = target: Nuclear receptor subfamily 1 group I member 2 (Rattus norvegicus) (UniProt Q9R1A7); assay: Rat pregnane X receptor (rPXR) activation by small molecules, qHTS assay (AID 1346983); conditions: rPXR luciferase reporter cells, One-Glo luminescence, 24 h; stronger effect = higher value; also: nearly all actives have a fitted effect of over 20% in size
# Procedure, shortened: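 Cell-based rPXR luciferase reporter assay, 2,000 cells per well, rested 5hr at 37 C before compound addition in DMSO, then 24 hr at 37 C. One-Glo reagent was added and luminescence read after 30 min at room temperature.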
# [14] = target: Nuclear receptor subfamily 1 group I member 2 (Homo sapiens) (UniProt O75469); assay: Human pregnane X receptor (PXR) activation by small molecules, qHTS assay (AID 1346985); also: nearly all actives have a fitted effect of over 40% in size; also: potency is read from the fitted curve at half-maximal effect
# Procedure, shortened: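 DPX-2 cells (HepG2 co-transfected with a PXR response element and a CYP3A4-promoter luciferase construct) were seeded at 2,000 per well, rested 5 hr at 37C, then exposed to DMSO-dissolved compounds for 24 hr. Activation was read as luciferase luminescence.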
# Sequence of Voltage-gated inwardly rectifying potassium channel KCNH2 (Homo sapiens) (Q12809 whole entry, looked up): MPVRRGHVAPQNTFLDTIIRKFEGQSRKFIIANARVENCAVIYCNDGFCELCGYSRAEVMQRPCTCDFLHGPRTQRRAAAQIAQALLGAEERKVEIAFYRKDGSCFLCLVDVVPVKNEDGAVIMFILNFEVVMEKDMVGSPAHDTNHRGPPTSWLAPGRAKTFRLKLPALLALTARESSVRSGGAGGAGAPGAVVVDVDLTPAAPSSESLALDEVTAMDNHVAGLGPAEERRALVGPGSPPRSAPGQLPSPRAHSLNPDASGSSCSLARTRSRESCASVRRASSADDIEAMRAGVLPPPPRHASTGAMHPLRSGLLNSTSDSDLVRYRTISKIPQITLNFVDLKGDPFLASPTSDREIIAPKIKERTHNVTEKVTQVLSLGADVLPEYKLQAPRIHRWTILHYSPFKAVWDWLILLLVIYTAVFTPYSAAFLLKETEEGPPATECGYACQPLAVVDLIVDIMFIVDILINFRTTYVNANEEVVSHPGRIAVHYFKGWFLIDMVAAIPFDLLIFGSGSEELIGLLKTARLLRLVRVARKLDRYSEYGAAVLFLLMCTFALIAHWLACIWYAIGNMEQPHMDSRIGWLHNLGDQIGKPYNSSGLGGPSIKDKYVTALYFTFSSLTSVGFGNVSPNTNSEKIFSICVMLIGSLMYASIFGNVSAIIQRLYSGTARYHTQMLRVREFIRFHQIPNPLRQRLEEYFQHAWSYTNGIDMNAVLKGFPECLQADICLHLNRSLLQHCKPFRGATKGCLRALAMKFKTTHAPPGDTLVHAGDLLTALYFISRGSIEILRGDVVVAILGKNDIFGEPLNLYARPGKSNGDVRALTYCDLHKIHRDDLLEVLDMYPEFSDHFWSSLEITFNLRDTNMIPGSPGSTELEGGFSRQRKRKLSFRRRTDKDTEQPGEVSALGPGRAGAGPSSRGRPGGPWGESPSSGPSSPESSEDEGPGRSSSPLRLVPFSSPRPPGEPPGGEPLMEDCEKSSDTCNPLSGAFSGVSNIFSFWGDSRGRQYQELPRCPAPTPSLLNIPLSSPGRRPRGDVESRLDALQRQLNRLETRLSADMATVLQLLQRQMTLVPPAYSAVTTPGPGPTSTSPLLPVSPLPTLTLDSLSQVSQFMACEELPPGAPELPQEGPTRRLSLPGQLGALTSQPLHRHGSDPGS
# Sequence of Cytochrome P450 2D6 (Homo sapiens) (P10635 whole entry, looked up): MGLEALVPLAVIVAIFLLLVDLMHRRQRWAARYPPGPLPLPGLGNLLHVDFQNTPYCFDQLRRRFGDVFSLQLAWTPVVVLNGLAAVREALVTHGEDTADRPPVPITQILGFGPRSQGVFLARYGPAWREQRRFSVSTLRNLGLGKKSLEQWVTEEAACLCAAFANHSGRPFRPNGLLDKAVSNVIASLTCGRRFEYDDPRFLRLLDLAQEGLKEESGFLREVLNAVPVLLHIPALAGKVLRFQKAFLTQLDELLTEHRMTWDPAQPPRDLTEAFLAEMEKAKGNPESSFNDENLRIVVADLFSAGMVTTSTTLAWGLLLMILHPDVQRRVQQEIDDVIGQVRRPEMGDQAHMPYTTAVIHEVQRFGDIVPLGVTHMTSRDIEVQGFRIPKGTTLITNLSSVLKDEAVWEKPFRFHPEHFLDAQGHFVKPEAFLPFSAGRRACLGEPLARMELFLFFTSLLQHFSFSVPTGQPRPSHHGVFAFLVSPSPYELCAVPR
# Sequence of Nuclear receptor subfamily 1 group I member 2 (Rattus norvegicus) (Q9R1A7 whole entry, looked up): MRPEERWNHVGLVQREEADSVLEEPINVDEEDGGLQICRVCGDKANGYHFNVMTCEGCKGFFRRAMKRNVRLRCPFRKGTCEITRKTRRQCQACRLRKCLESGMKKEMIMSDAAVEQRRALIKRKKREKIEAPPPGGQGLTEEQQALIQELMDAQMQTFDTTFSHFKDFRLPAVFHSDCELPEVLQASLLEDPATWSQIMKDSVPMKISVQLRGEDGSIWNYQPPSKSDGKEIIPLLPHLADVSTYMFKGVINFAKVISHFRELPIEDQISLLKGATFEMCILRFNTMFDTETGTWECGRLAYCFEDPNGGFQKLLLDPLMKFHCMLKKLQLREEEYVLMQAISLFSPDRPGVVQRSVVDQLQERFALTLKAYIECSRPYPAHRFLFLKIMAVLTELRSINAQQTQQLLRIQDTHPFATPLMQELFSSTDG
# Sequence of Cytochrome P450 1A2 (Homo sapiens) (P05177 whole entry, looked up): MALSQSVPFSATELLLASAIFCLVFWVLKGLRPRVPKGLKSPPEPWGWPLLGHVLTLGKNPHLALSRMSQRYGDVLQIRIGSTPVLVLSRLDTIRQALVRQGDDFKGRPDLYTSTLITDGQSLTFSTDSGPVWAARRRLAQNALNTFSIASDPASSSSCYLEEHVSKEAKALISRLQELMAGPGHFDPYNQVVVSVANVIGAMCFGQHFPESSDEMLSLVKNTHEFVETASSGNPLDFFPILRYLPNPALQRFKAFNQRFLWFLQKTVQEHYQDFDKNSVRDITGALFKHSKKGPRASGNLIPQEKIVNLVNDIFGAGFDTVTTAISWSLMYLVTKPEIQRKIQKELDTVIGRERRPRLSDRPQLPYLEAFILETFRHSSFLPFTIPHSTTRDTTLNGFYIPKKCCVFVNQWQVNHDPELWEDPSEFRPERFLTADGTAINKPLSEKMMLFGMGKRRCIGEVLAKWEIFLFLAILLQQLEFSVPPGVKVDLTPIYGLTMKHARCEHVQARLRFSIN
# Sequence of Cytochrome P450 3A4 (Homo sapiens) (P08684 whole entry, looked up): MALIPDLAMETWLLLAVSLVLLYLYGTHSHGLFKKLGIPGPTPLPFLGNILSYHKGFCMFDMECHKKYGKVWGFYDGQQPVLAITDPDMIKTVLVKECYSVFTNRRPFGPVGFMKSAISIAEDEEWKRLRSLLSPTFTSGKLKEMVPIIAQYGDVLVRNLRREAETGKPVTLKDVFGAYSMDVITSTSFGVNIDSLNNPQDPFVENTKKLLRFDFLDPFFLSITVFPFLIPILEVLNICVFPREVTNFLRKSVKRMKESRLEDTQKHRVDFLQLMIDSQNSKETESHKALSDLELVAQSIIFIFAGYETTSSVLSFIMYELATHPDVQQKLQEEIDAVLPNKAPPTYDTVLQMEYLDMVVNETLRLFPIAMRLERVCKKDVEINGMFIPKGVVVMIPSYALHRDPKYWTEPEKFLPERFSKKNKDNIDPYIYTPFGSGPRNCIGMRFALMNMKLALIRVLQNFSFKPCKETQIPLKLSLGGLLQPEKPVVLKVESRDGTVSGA
# Sequence of Cytochrome P450 2C19 (Homo sapiens) (P33261 whole entry, looked up): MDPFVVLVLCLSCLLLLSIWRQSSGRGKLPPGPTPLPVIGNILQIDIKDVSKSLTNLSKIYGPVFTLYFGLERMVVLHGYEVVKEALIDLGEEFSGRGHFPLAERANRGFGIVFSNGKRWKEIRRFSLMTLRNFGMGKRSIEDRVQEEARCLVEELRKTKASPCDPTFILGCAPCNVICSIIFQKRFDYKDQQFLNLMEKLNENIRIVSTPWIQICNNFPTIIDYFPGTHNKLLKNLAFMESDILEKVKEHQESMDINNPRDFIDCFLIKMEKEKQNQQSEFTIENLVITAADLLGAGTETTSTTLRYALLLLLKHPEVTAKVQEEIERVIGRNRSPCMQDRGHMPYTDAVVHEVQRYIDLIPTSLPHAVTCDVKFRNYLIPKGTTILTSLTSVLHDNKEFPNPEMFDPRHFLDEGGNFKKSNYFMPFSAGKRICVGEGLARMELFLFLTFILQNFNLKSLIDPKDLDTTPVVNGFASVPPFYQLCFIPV
# Sequence of Nuclear receptor subfamily 1 group I member 2 (Homo sapiens) (O75469 whole entry, looked up): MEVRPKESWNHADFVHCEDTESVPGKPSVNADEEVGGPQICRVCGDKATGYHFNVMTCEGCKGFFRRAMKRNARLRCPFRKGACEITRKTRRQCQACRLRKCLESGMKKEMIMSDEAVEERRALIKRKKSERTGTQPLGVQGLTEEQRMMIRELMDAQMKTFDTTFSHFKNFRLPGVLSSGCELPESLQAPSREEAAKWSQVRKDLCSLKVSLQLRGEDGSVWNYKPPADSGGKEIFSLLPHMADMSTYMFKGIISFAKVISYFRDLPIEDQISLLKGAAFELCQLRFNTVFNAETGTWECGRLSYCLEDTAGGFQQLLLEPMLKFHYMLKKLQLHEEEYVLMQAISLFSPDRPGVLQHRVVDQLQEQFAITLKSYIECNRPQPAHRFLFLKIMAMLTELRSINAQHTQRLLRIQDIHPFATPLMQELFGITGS
# Sequence of Cytochrome P450 2C9 (Homo sapiens) (P11712 whole entry, looked up): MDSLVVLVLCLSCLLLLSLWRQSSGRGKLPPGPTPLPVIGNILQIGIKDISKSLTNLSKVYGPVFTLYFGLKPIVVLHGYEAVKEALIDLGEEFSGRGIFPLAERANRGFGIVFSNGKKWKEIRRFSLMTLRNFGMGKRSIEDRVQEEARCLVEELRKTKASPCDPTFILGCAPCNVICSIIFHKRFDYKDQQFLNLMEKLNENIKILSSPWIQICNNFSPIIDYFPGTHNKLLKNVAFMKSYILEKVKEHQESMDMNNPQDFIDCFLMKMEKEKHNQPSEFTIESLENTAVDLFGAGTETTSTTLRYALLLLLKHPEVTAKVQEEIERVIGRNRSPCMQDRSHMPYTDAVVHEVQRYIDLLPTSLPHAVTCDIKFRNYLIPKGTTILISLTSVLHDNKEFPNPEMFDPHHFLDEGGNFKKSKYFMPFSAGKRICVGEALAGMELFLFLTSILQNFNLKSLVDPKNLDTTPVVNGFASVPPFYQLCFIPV
SMILES,Potency [1],Potency [2],Potency [3],Potency [4],Potency [5],Potency [6],Potency [7],Potency [8],Potency [9],Potency [10],Potency [11],Potency [12],max activation [13],Potency [14]
O=Cc1ccc(Cl)cc1,inactive,inactive,inactive,inactive,inactive,inactive,inactive,inactive,inactive,,,,,
Cc1cc(Cc2cc(C)cc(C(C)(C)C)c2O)c(O)c(C(C)(C)C)c1,39.8 µM (active) and 61.1 µM (active),61.4 µM (active),27.4 µM (active) and 54.5 µM (active),27.4 µM (active) and 61.1 µM (active),61.4 µM (active) and 61.1 µM (active),,3.57 µM (active) and 3.56 µM (active),39.1 µM (active),5.67 µM (active) and 8.94 µM (active),inactive,5.05 µM (active) and 5.03 µM (active),25.3 µM (active),,
O=C(O)c1cn(-c2ccc(F)cc2)c2cc(N3CCNCC3)c(F)cc2c1=O,inactive,inactive,inactive,inactive,inactive,,inactive,inactive,inactive,inactive,inactive,inactive,-0.0913% (inactive),
CC(C)CCOCc1ccccc1,inactive,inactive,inactive,inactive,inactive,inactive,inactive,inactive,inactive,inactive,inactive,,,
CC(=O)N[C@@H](CS)C(=O)O,inactive,inactive,inactive,inactive,inactive,,inactive,inactive,inactive,inactive,56.3 µM (active) and inactive,inactive,-0.291% (inactive),inactive
C/C=C/c1ccc(OCC)c(O)c1,inactive,inactive,inactive,inactive,inactive,,35.6 µM (active) and 28.3 µM (active),inactive,,inactive,20 µM (active) and 25.2 µM (active),7.1 µM (active) and 7.96 µM (active),,
C1COC(NC(C2CC2)C2CC2)=N1,inactive,inactive,inactive,inactive,inactive,inactive,inactive,inactive,inactive,15.5 µM (active),inactive,inactive,,
c1ccc2c(c1)-c1cccc3c1c-2cc1ccccc13,inactive,inactive,47.4 µM (active),inactive,inactive,29.9 µM (active) and 21.7 µM (active),inactive,inactive,inactive,27.6 µM (active) and inactive,,694 nM (active) and 1 µM (active),,
CC(=O)OCCOCCOCCOC(C)=O,inactive,inactive,inactive,inactive,inactive,,inactive,inactive,inactive,inactive,78.7 µM (active) and inactive,inactive,,
O=C(O)c1cccc(C(=O)O)c1,inactive,inactive,inactive,inactive,inactive,inactive,inactive,inactive,inactive,inactive,inactive,,,
CC(=O)O[C@]1(C(C)=O)CC[C@H]2[C@@H]3C[C@H](C)C4=CC(=O)CC[C@]4(C)[C@H]3CC[C@@]21C,inactive,inactive,inactive,inactive,inactive,,3.99 µM (active) and 13.8 µM (active),inactive,,inactive,15.9 µM (active),inactive,,1.58 µM (active)
O=C(O)Cn1cnnn1,inactive,inactive,inactive,inactive,inactive,inactive,inactive,inactive,inactive,inactive,inactive,inactive,,
CCCN[C@H]1CCc2nc(N)sc2C1,inactive,inactive,inactive,inactive,inactive,,,inactive,,,,,-1.97% (inactive),
CC(C)(C)c1ccccc1,inactive,inactive,inactive,inactive,inactive,inactive,,inactive,inactive,inactive,inactive,20 µM (active),,
C[N+]1([O-])CCOCC1,inactive,inactive,inactive,inactive,inactive,inactive,,inactive,inactive,inactive,39.8 µM (active),31.6 µM (active),,

# Source: PubChem BioAssay (Tox21)
